Experimental data taken from PubChem BioAssay AID1233 (SRMLSC, 2008).
Results with a measured potency or affinity are listed apart. The source made the active and inactive calls.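 How the source made its calls: active means a dose-response curve fit returns a half-maximal inhibitory concentration, extrapolated values included; inactive means the fit returns no such concentration.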

The molecules below were run against HMG-CoA reductase [Enterococcus faecalis] (UniProt Q9FD70) (assay: inhibitors of E. faecalis class II HMGR, confirmation, biochemical, Enterococcus faecalis (AID 1233;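 further: 0% = full reaction carrier wells and 100% = background wells lacking mevalonate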)). Conditions: purified E. faecalis HMGR, NADPH absorbance 340 nm kinetics; series mostly up to 100 µM; inhibition: at the top concentration.

inhibition, inactive:
Cc1cc(-c2ccccc2)nc(SCC(=O)N2CCCC2)n1 0.13%
Cc1ccc(S(=O)(=O)N2CCCC2C(=O)Nc2nc3ccccc3s2)cc1 (configuration not stated) -3.26%
COc1ccc(N2C(=O)CS/C2=C\[N+](=O)[O-])cc1 -4.2%
CCCSc1nnc2n(N)c(=O)c3ccccc3n12 -3.93%
O=C(Cn1ncc2ccccc21)N1CCN(c2cccc(C(F)(F)F)c2)CC1 -4.82%
Cc1c(NC(=O)CN2C(=O)c3ccccc3S2(=O)=O)c(=O)n(-c2ccccc2)n1C 1.92%
O=C(NC(=S)N(CC1CCC1)CC1CCCO1)c1cccc([N+](=O)[O-])c1 (configuration not stated) -6.67%
CCOC(=O)C(CC)n1cnc2c(nnn2-c2ccc(OC)cc2)c1=O (configuration not stated) -3.04%
CC(NCCC(c1ccccc1)c1ccccc1)c1ccccc1 (configuration not stated) -3.54%
Cc1ccccc1Nc1nnc(SCc2nc3ccccc3c(=O)[nH]2)s1 -11.1%
O=[N+]([O-])c1ccc(N2CCCCC2)c(-c2nn[nH]n2)c1 -1.68%
O=C(CCn1cnnn1)Nc1ccc(Cl)c(Cl)c1 -6.48%
O=C(CSc1nc2ccccc2n1CCc1ccccc1)N1CCOCC1 -2.07%
O=C(NCCCn1ccnc1)c1ccc(S(=O)(=O)N2CCOCC2)cc1 -1.4%
CCOc1ccc(/C(O)=C2/C(=O)C(=O)N(CC3CCCO3)C2c2ccco2)cc1 (configuration not stated) -5.36%
O=C(COc1cccc(NC(=O)c2ccco2)c1)c1ccc(F)cc1 1.51%
COc1ccc(N=C2C(=O)Nc3ccccc32)cc1 -0.06%
O=C(N/N=C/C(Cl)=C/c1ccccc1)c1cnccn1 -8.76%
COc1ccc(/C=N/NC(=O)C(C)Sc2ccccn2)cc1[N+](=O)[O-] (configuration not stated) -10%
CCc1c(C)nc2c(C#N)c(C)[nH]n2c1=O 0.91%
OC(COc1ccc(Cl)cc1)CN1CCCCC1 (configuration not stated) -2.07%
CCOc1ccc(C2C(C#N)=C(N)Oc3cc(C)oc(=O)c32)cc1 (configuration not stated) -1.84%
N#CCCCn1c(=O)oc2ccccc21 -2.84%
COc1cc(C2CC(=O)N(CC(=O)NCC3CCCO3)c3ccccc3S2)cc(OC)c1OC (configuration not stated) -0.73%
COc1cccc(C(=O)CN2C3=NCCCN3c3ccccc32)c1 -4.22%
Cc1ccc(S(=O)(=O)N2CCN(C(=O)CSc3nnc(-c4ccco4)o3)CC2)cc1 -0.58%
CN(C)C(=O)CSc1n[nH]c(=O)[nH]c1=O -1.34%
Cc1cc(C)nc(N(C#N)CC(=O)N2CCC(C(N)=O)CC2)n1 -2.81%
CC1CCCN(C(=O)C2CCN(CC(C)c3ccccc3)CC2)C1 (configuration not stated) -5.44%
O=S(=O)(NCC1CCCO1)c1ccc2c(c1)OCCO2 (configuration not stated) 0.8%
CC(=O)N1CCN(S(=O)(=O)c2ccc(C)c([N+](=O)[O-])c2)C1C(C)C (configuration not stated) -2.57%
OCC1CCCN(C(=S)Nc2ccc(Nc3ccccc3)cc2)C1 (configuration not stated) -3.22%
O=C1OC(c2cccs2)=N/C1=C/c1ccc(-c2cccc(C(=O)O)c2)o1 -3.77%
Cc1cc(Cl)ccc1Oc1nccc(N(C)C)c1C#N -1.84%
CCN(CC)c1ccc(/C=N/NS(=O)(=O)c2cccc([N+](=O)[O-])c2)cc1 0.13%
NS(=O)(=O)c1ccc(CCN=C(NS(=O)(=O)c2cccs2)c2ccccc2)cc1 -5.75%
CC(C)c1ccc(NC(=O)COC(=O)/C=C/c2cccc(Br)c2)cc1 -6.09%
